Compounds with a hit are over-represented: about 1.2% of the library has one in this group of screens.
VLA-4 inh – inhibition in a human VLA-4 binding assay. inhibition, % (about 7 µM as worked out from the volumes in the protocol). VLA-4 expressing cells, ligand binding flow cytometry. P13612. hit rate 0.2% among 330,000; in the data active means inhibition above about 50%
Platelet DG rel – modulates dense granule release in human platelets; inhibition, %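 (compounds screened at 7.5 µM in platelet-rich plasma)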; hit rate 0.22% among 300,000; human platelet-rich plasma, SFLLRN dense granule ATP release, luminescence;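 active means mean replicate score, as percent of positive control, at or above 50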
SKN-1 inh – blocks SKN-1 activity in C. elegans; C. elegans VP596 Pgst-4::GFP/RFP ratio, acrylamide-induced, 24 h; inhibition, % at 21.8 µM; hit rate 0.49% among 360,000; AID 624304;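 active means interference check ratio from 0.5 to 1.5 plus GFP to RFP signal ratio inhibition reaching or exceeding a fixed threshold, cut at about 30% in these data, passing the limit was not always enough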
ABCB6 inh MLPCN – human ABCB6 transporter inhibition; AID 602162; fluorescence ratio to DMSO, % at 10 µM; K562-ABCB6 porphyrin accumulation, flow cytometry, 1 h; hits give low values; hit rate 0.19% among 360,000;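 active means fluorescence ratio to DMSO below 75%, the collection mean minus 3 SD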;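 further: signal is porphyrin accumulated inside mitochondria; 100% equals median channel fluorescence of DMSO control wells; lower ratio means ABCB6 inhibition with less porphyrin fluorescence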
CR mimetic SO – caloric restriction mimetics inhibiting age-related superoxide in yeast | S. cerevisiae aged cells, superoxide DHE fluorescence; hits give low values | superoxide response (% of plate mean), % at 10 µM | hit rate 0.18% among 330,000;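 active means superoxide response under a set limit, about three screen SD below normal, cut at about 65% in these data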;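 further: yeast aged for seven days with compound at 30 °C before DHE staining; 100% = average MFI of all compound-treated wells on the plate with controls excluded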
Superoxide pick – yeast aging superoxide inhibition, cherry pick confirmation; hit rate 1% among 850; shares compounds with CR mimetic SO; superoxide response (% of plate), % at 10 µM; S. cerevisiae aging, superoxide DHE fluorescence; hits give low values;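 active means superoxide signal below 65% of the plate average of sample wells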;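 further: cells aged with compound for 7 days at 30 degrees C before staining; 100% equals mean DHE fluorescence of all compound wells on the plate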
DHE counter – compound alters DHE oxidation or fluorescence in yeast; shares compounds with CR mimetic SO; S. cerevisiae BY4741, flow cytometry; hits give low values; fluorescence response, % at 10 µM; 850 tested, under 10 active;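 active means fluorescence response below 15%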;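 further: percent of the mean fluorescence averaged over all compound wells on the plate; lower means stronger quenching of DHE signal or ROS scavenging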
Active calls of the source: *; . = no result shown.

SMILES	VLA-4 inh	Platelet DG rel	SKN-1 inh	ABCB6 inh MLPCN	CR mimetic SO	Superoxide pick	DHE counter
CCOC(=O)C1=CCC(c2ccccc2Cl)N(S(=O)(=O)c2ccc(C)cc2)C1 (stereo unspecified)	.	.	21	104	.	.	.
Cc1ccc(NC(=O)Cn2c(=O)oc3ccccc32)cc1	8	-8	-8	103	100	.	.
COc1ccc(NC(=O)CN2CCN(c3ccccn3)CC2)cc1Cl	13	-3	23	82	55*	99	97
CC(C)(C)Nc1ncnc2c1cnn2-c1ccccc1	38	-9	19	93	87	100	95
CSc1ccccc1NC(=O)CN1CCN(c2ccccn2)CC1	-5	3	7	102	97	99	101
Cc1ccc(S(=O)(=O)N2C[C@H]3C(=O)C[C@@H](c4ccccc4C)N(S(=O)(=O)c4ccc(C)cc4)[C@H]3C[C@H]2c2ccccc2)cc1	.	.	4	90	.	.	.
CCCCNC(=O)/C(C#N)=c1\s/c(=C\c2ccccc2OC(F)F)c(=O)n1CCCOC	-43	2	0	153	65*	118	104
CSc1ccccc1C(=O)N1CCN(c2ccc(F)cc2)CC1	1	-9	-9	97	95	109	90
Cc1ncc([N+](=O)[O-])n1CC(=O)Nc1ccc(F)c(F)c1	12	-3	2	94	53*	96	94
Cc1ccc(-n2c(C)cc(C)c(C#N)c2=O)cc1C	-4	-9	8	105	62*	100	103
CCCNC(=O)CSc1nnc(-c2ccc(F)cc2)o1	-1	-13	-1	93	127	117	100
CC1(C)CC(NCc2cccc([N+](=O)[O-])c2)CC(C)(C)N1	-9	-1	-22	96	62*	112	88
CC1CCCCN1S(=O)(=O)c1ccc(C(=O)Nc2nnc(-c3ccco3)o2)cc1 (stereo unspecified)	11	1	2	100	102	99	91
Cc1ccc(C(=O)O)cc1S(=O)(=O)N1CCCC1	2	0	18	91	108	104	107
CCCCN(C)C(=O)c1cccc(OC2CCN(CC(C)(C)C)CC2)c1	17	6	-5	100	102	.	.
CSc1ccc(Cn2c(C)c(C(=O)NCc3ccc4c(c3)OCO4)sc2=O)cc1	.	.	7	95	.	.	.
COC(=O)C[C@@H]1CC[C@H](NC(=O)Nc2ccc(OC)cc2)[C@@H](CO)O1	.	.	9	.	.	.	.
O=C(NC1CCCCC1)C(c1ccncc1)N(C(=O)c1csnn1)c1ccccc1F (stereo unspecified)	6	8	18	100	65*	92	99
Cc1ccc(N=C2NC(=O)/C(=C/c3cccs3)S2)cc1C	-5	3	18	104	59*	94	90
CS(=O)(=O)c1ncc(Cl)c(C(=O)Nc2ccc(N3CCOCC3)cc2)n1	16	3	5	93	93	.	.
CC1CCCCN1S(=O)(=O)c1ccc(C(=O)Nc2nnc(C3=COCCO3)o2)cc1 (stereo unspecified)	5	9	-8	98	126	94	101
COc1ccc(NC(=O)c2ccc(S(=O)(=O)N3CCOCC3)o2)cc1	-2	-1	-5	97	64*	95	91
FC(F)(F)c1ccc(-c2nc3ccccc3s2)cc1	.	.	9	100	.	.	.
CCOC(=O)c1[nH]c(C)c(/C(O)=C2\C(=O)C(=O)N(CCCN3CCOCC3)C2c2cccnc2)c1C (stereo unspecified)	.	.	5	96	.	.	.
Cc1ccc(C(=O)CSc2nc3cc(S(=O)(=O)N4CCOCC4)ccc3o2)cc1	9	-5	-15	86	116	.	.
SMILES	VLA-4 inh	Platelet DG rel	SKN-1 inh	ABCB6 inh MLPCN	CR mimetic SO	Superoxide pick	DHE counter
Cc1c(C)n(CC(O)CN2CCCCC2)c2ccccc12 (stereo unspecified)	2	-11	-11	97	88	.	.
OC(c1ccccc1)(c1nc(-c2ccc3c(c2)OCO3)cs1)C(F)(F)F (stereo unspecified)	.	.	-4	93	.	.	.
FC(F)Oc1ccc(NC(=S)NCc2ccccc2)cc1	22	-1	-10	99	100	.	.
COc1ccc(Cl)cc1S(=O)(=O)N1CCCC1=O	-9	-1	13	102	98	109	99
Cc1nnc(SCc2ccc(Cl)c(Cl)c2)s1	0	4	20	98	60*	108	90
CCOC(=O)c1ccc(NC(=O)Nc2ccn(C)n2)cc1	-4	-4	-4	99	63*	103	96
CC1CCN(c2ccc3nnc(CCC(=O)NCC(C)c4ccccc4)n3n2)CC1 (stereo unspecified)	-7	3	20	99	80	.	.
Cc1nc(Nc2ccc(S(=O)(=O)N3CCCCC3C)cc2)c2nnn(Cc3ccccc3)c2n1 (stereo unspecified)	10	-1	-8	94	59*	106	109
COC(=O)CC1OCC=C2CN3CCC45C6=CC(=O)C(=O)C([N+](=O)[O-])=C6NC4C1C2CC35 (stereo unspecified)	.	.	14	99	.	.	.
Nc1sc2c(c1C(=O)NCCc1ccccc1)CCCC2	.	.	-7	.	.	.	.
CC(=O)c1c(-c2ccccc2)c2cc([N+](=O)[O-])ccc2[nH]c1=O	-5	-3	1	129	59*	111	106
COc1cc(/C=N/NC(=O)Cc2csc(C)n2)ccc1OCC(C)C	-6	6	-1	95	105	.	.
O=C1COc2ccc(C(=O)NCc3ccc4c(c3)OCO4)cc2N1	7	3	9	102	64*	97	94
O=C(/C=C/c1ccc(OC2CSC2)cc1)c1ccc(Cl)cc1	14	18	11	97	63*	99	86
COc1ccc(C(=O)N2CCN(c3ccc(C)cc3)CC2)cc1OC	7	9	19	97	91	111	106
Cc1ccc(S(=O)(=O)Nc2c(C)cc(C)nc2Cl)cc1	15	-4	5	94	50*	101	107
Cc1cc(Br)ccc1NC(=O)CN1CCN(c2ccccn2)CC1	9	3	0	97	106	96	91
CCCCCCCCN1C(=O)[C@H](CC(=O)NCCc2ccccc2OC)C[C@@]2(C(=O)OC)CC(C)(C)CC=C12	.	.	13	.	.	.	.
COc1cccc(NC(=O)Nc2ccc3c(c2)nc(C)n3C)c1	1	24	4	96	61*	108	112
O=C(NC(=S)NNC(=O)c1cnccn1)c1ccc(Cl)cc1	1	0	-9	87	53*	111	92
COc1ccc(/C=N/n2c(C)nc3ccccc3c2=O)cc1	17	0	15	98	113	.	.
O=C(CN(c1ccc2c(c1)OCCO2)S(=O)(=O)c1ccccc1)NCc1ccc(Cl)cc1	7	-1	4	92	62*	102	91

Screening data from PubChem BioAssay.
